A word on the AC50: it is the concentration at which the activity in the assay is half-maximal.

Results filed as inconclusive are left out. Active and inactive are the calls of the source. Rule for the calls: active = hit-call score of the fitted dose curve at least 0.9, where 1 is the maximum; inconclusive = response in the unintended direction; inactive = score below 0.9.

Read-out in the test: xenobiotic metabolism (CYP1A2), CYP1A2 (gene 1544)
The experiment in a line: CLD_CYP1A2_6hr: CellzDirect (CLD) Gene Expression Assay for xenobiotic metabolism (CYP1A2) at 6 hours (AID 2283663).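 For AC50: potency is for induction meaning a rise in mRNA above DMSO.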 The method, then: CLD_6hr is a cell-based, multiplexed-readout assay that uses hepatocyte, a human liver primary cell, with measurements taken at 6 hours after chemical dosing in a 96-well plate.CLD_CYP1A2_6hr is one of 16 assay component(s) measured or calculated from the CLD_6hr assay. It is designed to make measurements of mRNA induction, a form of inducible reporter, as detected with chemiluminescence signals by Quantitative Nuclease Protection Assay (qNPA) technology.Data from the assay component CLD_CYP1A2_6hr was analyzed at the endpoint, CLD_CYP1A2_6hr, in the positive analysis fitting direction relative to DMSO as the negative control and baseline of activity. Using a type of inducible reporter, gain-of-signal activity can be used to understand changes in the reporter gene as they relate to the gene CYP1A2. Furthermore, this assay endpoint can be referred to as a primary readout. To generalize the intended target to other relatable targets, this assay endpoint is annotated to the cyp intended target family, where subfamily is xenobiotic metabolism.
Human hepatocyte cultures were treated daily for two consecutive days with fresh dosing solutions containing appropriate concentrations of the 320 ToxCast chemicals (chemical identities were blinded to CellzDirect and other ToxCast collaborators), vehicle control (0.2% DMSO), and positive control inducers as summarized in Table 1. Due to the large number of treatment groups and chemicals examined, the ToxCast chemicals were divided into two groups (spanning two independent cultures of hepatocytes from separate donor preparations (Hu778: ToxCast plates 1 and 2; Hu776: ToxCast plates 3 and 4). Each preparation of human hepatocyte cultures was treated with respective vehicle control, medium only control, set of six positive controls/reference chemicals for the five hepatic receptor pathways, and a subset of eight of the ToxCast chemicals (indoxacarb, pyrithiobac-sodium, norflurazon, cyhalofop-butyl, methomyl, thiram, acetochlor, and propiconazole). These replicate data, coupled with internal replicates designed within the blinded ToxCast chemical library, provided additional data to evaluate interindividual differences between hepatocyte preparations and their potential impact on chemical profiles.Cell morphology and integrity were evaluated using phase-contrast microscopy as an indicator of hepatocyte cell health (Tyson & Green, 1987). Cultures for each treatment group (i.e., media, vehicle [0.2% DMSO], positive control inducers [multiple concentrations], and the ToxCast chemicals [multiple concentrations]) were observed and cell morphology was assessed relative to vehicle control cultures at each harvest time point (0, 6, 24, or 48 h). […] Images were evaluated at the conclusion of the study to assess changes in cell integrity and account for the effects of chemical exposure on uncharacteristic changes in concentration-dependent gene expression profiles. The results from these determinations of apparent cytotoxicity were annotated (yes/no) alongside the corresponding qNPA data for reference.At the conclusion of each treatment period, hepatocyte cultures (96-well) were washed with 1 volume of HBSS, lysed by addition of 25 ul ArrayPlate lysis buffer (HTG, Tucson, AZ), and 70 ul/well of Denaturation Oil, denatured by incubation at 95C for 10 min, and frozen at approximately -70C until analysis by nuclease protection assay (qNPA) (Roberts et al., 2007). For qNPA analysis, cell lysates were thawed at 50C for approximately 30 min, qNPA probes were added, and samples were incubated at 95C for 10 min to begin the detection process by denaturing the target RNA, dissociating the duplexes and secondary structure hybridization. At the conclusion of the hybridization period, S1 nuclease reagent was added to each sample to digest all nonprotected nucleotides at 50C for 60-90 min. […]
In the case of `CC1(C)CON(Cc2ccccc2Cl)C1=O`, the outcome was inactive.

`CC(C)N1C(=O)c2ccccc2NS1(=O)=O`: the outcome was inactive.

For `CCCCOCN(C(=O)CCl)c1c(CC)cccc1CC`, the result was inactive. Regarding `O=C(Nc1ccccc1-c1ccc(Cl)cc1)c1cccnc1Cl`, the AC50 is 2.34 µM (active).

Take `COC(=O)c1c(C(F)F)nc(C(F)(F)F)c(C2=NCCS2)c1CC(C)C`: the AC50 was 0.665 µM (active). Consider `CCOc1cc(C(C)(C)C)ccc1C1COC(c2c(F)cccc2F)=N1` (stereo not given), for which the result was inactive. Consider `N#Cc1c[nH]cc1-c1cccc2c1OC(F)(F)O2`, for which the AC50 was 0.554 µM (active). Turning to `COP(=S)(OC)Oc1ccc([N+](=O)[O-])c(C)c1`, the AC50 was 3.34 µM (active). For the compound `CCNC(=O)NC(=O)C(C#N)=NOC`, the compound was called inactive. As to `CCCN(CC)CC1COC2(CCC(C(C)(C)C)CC2)O1` (stereo not given), the compound was called inactive.

On to `CCC(C)n1c(=O)[nH]c(C)c(Br)c1=O` (stereo not given), for which the AC50 is 9.68 µM (active). As to `CCCCC(O)(Cn1cncn1)c1ccc(Cl)cc1Cl` (stereo not given), the compound was classed as inactive. Still for that read-out and setting: with `Cn1c(-c2ccccc2)cc(-c2ccccc2)[n+]1C` the entry was “inactive”. The same measure, in the same setting: with `Clc1nc(Cl)nc(Nc2ccccc2Cl)n1` the entry was “inactive”; with `CC(C)Oc1cccc(NC(=O)c2ccccc2C(F)(F)F)c1`, “inactive”. Take `CC(C)C1(C)N=C(c2ncccc2C(=O)O)NC1=O` (stereo not given): the AC50 was 1.89 µM (active). Consider `COP(=O)(OC)O/C(C)=C/C(=O)N(C)C`, for which the call was inactive. Same read-out and setting: next, `C=C(C)CN(CC)c1c([N+](=O)[O-])cc(C(F)(F)F)cc1[N+](=O)[O-]`: “inactive”; `CSC(=O)c1c(C(F)F)nc(C(F)(F)F)c(C(=O)SC)c1CC(C)C`: “inactive”. On to `CC(C)Nc1nc(Cl)nc(NC(C)C)n1`, for which the AC50 was 0.163 µM (active).

As for `Nc1c(Cl)c(F)nc(OCC(=O)O)c1Cl`, the result was inactive. Same read-out and setting: with `Clc1cccc(C(Cl)(Cl)Cl)n1` the entry was “inactive”; with `CC1(C)C(C(=O)OC(C#N)c2cccc(Oc3ccccc3)c2)C1(C)C` (stereo not given), “inactive”.

Turning to `CCOC(=O)C(C)OC(=O)c1cc(Oc2ccc(C(F)(F)F)cc2Cl)ccc1[N+](=O)[O-]` (stereo not given), the AC50 was 4.81 µM (active).

For `CCN(CC)C(=O)C(C)Oc1cccc2ccccc12` (stereo not given), the AC50 is 4.15 µM (active). Regarding `COc1ccc(-c2ccccc2)cc1NNC(=O)OC(C)C`, the AC50 was 0.798 µM (active). On to `COCC(=O)N(c1c(C)cccc1C)C(C)C(=O)OC` (stereo not given), for which the compound was classed as inactive. Turning to `CCNP(=S)(OC)O/C(C)=C/C(=O)OC(C)C` (stereo not given), the AC50 is 3.56 µM (active). Same read-out and setting: with `CC(C)NC(=O)N1CC(=O)N(c2cc(Cl)cc(Cl)c2)C1=O` the figure was 20 µM (active). Take `OC(c1ccc(Cl)cc1)(c1ccc(Cl)cc1)C(Cl)(Cl)Cl`: the compound was classed as inactive.

For `CC(C)N1C(=O)N(c2ccccc2)CSC1=NC(C)(C)C`, the compound was classed as inactive. On to `CCN(CC)c1nc(C)cc(OP(=S)(OC)OC)n1`, for which the AC50 is 5.69 µM (active).

Turning to `CCOc1nc(F)cc2nc(S(=O)(=O)Nc3c(Cl)cccc3Cl)nn12`, the compound was called inactive.

Turning to `Cc1ccc(N=CN(C)C=Nc2ccc(C)cc2C)c(C)c1`, the result was inactive.

Take `O=c1n(Cl)c(=O)n(Cl)c(=O)n1Cl`: the AC50 is 20 µM (active).

`COP(=S)(OC)SCn1nnc2ccccc2c1=O`: the AC50 is 5.35 µM (active). With `COc1cc(OC)nc(NC(=O)NS(=O)(=O)c2ncccc2OCC(F)(F)F)n1`, the call was inactive. For `CCOP(=O)(OCC)Oc1nc(Cl)c(Cl)cc1Cl`, the AC50 is 5.84 µM (active). Turning to `CCOc1nc(C(Cl)(Cl)Cl)ns1`, the outcome was inactive. As to `O=P(O)(O)CCCl`, the result was inactive.

Values taken from PubChem BioAssay (EPA / NIEHS).
